Six1-Eya2 inh: blocks human Six1 binding to Eya2; AlphaScreen GST-Six1/His-Eya2 binding, biochemical; stronger effect = lower value; Q15475+O00167; activity change, % (no concentration beside the values); AID 651725; 360,000 tested, 0.56% active; in the data active means activity change below about -65%; inconclusive means mostly about -30% to -63%
Target sequence (O00167 whole entry, looked up): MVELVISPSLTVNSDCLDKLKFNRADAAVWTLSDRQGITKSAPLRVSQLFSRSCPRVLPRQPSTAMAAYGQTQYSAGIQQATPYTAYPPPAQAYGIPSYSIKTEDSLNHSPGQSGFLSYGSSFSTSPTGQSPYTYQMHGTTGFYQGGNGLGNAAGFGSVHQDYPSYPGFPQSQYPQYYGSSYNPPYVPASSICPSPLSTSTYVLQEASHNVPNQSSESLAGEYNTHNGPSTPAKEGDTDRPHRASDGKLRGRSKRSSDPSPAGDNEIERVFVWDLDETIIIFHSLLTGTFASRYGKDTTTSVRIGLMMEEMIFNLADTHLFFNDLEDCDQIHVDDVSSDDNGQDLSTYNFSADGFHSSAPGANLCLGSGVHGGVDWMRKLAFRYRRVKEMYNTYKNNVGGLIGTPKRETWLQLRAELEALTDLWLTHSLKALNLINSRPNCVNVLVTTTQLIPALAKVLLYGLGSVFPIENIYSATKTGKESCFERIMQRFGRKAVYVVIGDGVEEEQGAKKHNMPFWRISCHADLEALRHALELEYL
Target sequence (Q15475 whole entry, looked up): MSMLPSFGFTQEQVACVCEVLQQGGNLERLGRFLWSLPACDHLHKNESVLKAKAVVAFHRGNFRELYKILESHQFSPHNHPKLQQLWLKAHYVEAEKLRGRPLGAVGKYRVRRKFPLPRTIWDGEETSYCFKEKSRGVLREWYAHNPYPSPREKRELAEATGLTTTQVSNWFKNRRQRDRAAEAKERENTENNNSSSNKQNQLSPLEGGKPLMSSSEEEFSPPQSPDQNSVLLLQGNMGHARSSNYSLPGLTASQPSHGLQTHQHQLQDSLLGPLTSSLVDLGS
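AlphaScreen with GST-Six1 and His-Eya2 (5X mix: 250 nM and 500 nM), glutathione donor and nickel acceptor beads; buffer 50 mM Tris pH 8.0, 300 mM NaCl, 1 mM TCEP; 1 h at 37 C in the dark.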
CtBP-E1A blk: blocks the CtBP interaction with E1A; AlphaScreen GST-E1A/His-CtBP binding, 1536-well; stronger effect = lower value; activity change, % (no concentration beside the values); 340,000 tested, 0.49% active; in the data active means activity change below about -65%; inconclusive means mostly about -30% to -63%
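Steps: dispense buffer (Tris pH 8.0, NaCl 300 mM, TCEP 1 mM, BSA, Tween 20); add 5X protein mix (GST-E1A, His-CtBP, 125 nM each); pin 23 nL compound; 2 h at 37 °C, dark; add 5X beads (50 ug/mL); 1 h; read.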
BAZ2B block: blocks human BAZ2B | AlphaScreen BAZ2B-H3K14Ac peptide displacement | 360,000 tested, 4.4% active | Potency, µM (series often up to 114 µM), usual class: inhibitors | Q9UIF8 | AID 504333; further: nearly all actives have a fitted effect of over 60% in size
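Complex of BAZ2B and biotin-H3K14Ac (50 nM apiece) forms over 30 min at RT, then faces library compounds up to 110 uM for another 30 min; AlphaScreen beads added, 20 min dark incubation, luminescence read.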
JMJD2A Tudor: blocks the human JMJD2A Tudor domain. AlphaScreen JMJD2A-Tudor / H3K4me3 peptide binding. 390,000 tested, 4.4% active. Potency, µM (top dose mostly 114 µM), most hits filed as inhibitors. O75164; further: nearly all actives have a fitted effect of over 50% in size
HP1b binding inh: blocks HP1-beta chromodomain binding to methylated histone tails | P83916 | AlphaScreen HP1-beta / biotin-H3K9me3 peptide binding | 390,000 tested, 0.56% active | AID 540317 | Potency, µM (doses to about 114 µM), usual class: inhibitors; further: nearly all actives have a fitted effect of over 70% in size
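AlphaScreen: HP1-beta (50 nM) preformed 30 min with biotin-H3(1-18)K9me3 peptide (50 nM) in PBS pH 7.4, 0.01% Tween-20. Compound added for 30 min at RT, then streptavidin donor/nickel chelate acceptor beads (10 ug/mL) for 30 min.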
G9a block: blocks human histone lysine methyltransferase G9a; G9a H3K9 monomethylation, AlphaScreen, 2 h; 350,000 tested, 8.8% active; Q96KQ7; Potency, µM (titrated, usually from 102 µM), usual class: inhibitors; further: nearly all actives have a fitted effect of over 75% in size
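Step 1: enzyme (final 20 nM) with compound, 15 min RT. Step 2: substrate peptide 500 nM and SAM 20 uM, 2 h RT. Step 3: anti-H3K9me1 antibody and AlphaScreen beads, 10 min, then plate read.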
A number is an active result; . = inactive; ? = inconclusive; / = not tested or not shown; ! = not active in a repeat; [ ] = remark or other dose. A selection: hits, their analogues and other compounds. The true share with any hit is near 10%. Unless noted, the call rests on the fitted dose curve; in most records, active means well fitted inhibition curve with a large enough effect; inconclusive means small, poorly fitted or top-dose-only effect; inactive means no such curve, though single readings can be large or run the other way.

SMILES	Six1-Eya2 inh	CtBP-E1A blk	BAZ2B block	JMJD2A Tudor	HP1b binding inh	G9a block
S=c1[nH]c2cc(Br)cnc2[nH]1	.	.	.	20µM	?	3.2µM
O=C(c1csnn1)N1CCC[C@@]2(CCN(Cc3ccncc3)C2)C1	/	/	/	/	/	.[12.7 µM]
C=CCOC(Cn1ccnc1)c1ccc(Cl)cc1Cl (configuration not stated)	.	/	.	.	.	.[12.7 µM]
COc1cccc(CCNCc2c(F)cccc2F)c1	.	/	40µM	?	?	7.9µM
CN1CCN(C(=S)c2ccc([N+](=O)[O-])cc2)CC1	.	.	.	?	?	10µM
Cc1ccc2[nH]c(C)c(CCNCc3ccco3)c2c1	.	/	?	?	.	?
CN1CC(C(=O)c2ccc(Cl)cc2)C(c2ccccc2)C1 (configuration not stated)	.	/	.	.	.	45µM
Oc1ccc(C2=CCNCC2)cc1O	/	/	/	10µM	?	/
CNCC(O)c1cccc(OC(=O)c2ccccc2C)c1 (configuration not stated)	.	.	.	.[11.4 µM]	.	56µM
O=C(O)c1cc(S(=O)(=O)Nc2ccccc2C(=O)O)ccc1O	.	.	.	.[11.4 µM]	.	/
Cc1cc(/C=C2\C(=O)NC(=O)N(c3ccc(F)cc3)C2=O)c(C)n1-c1ccc(C(=O)O)cc1	.	.	?	.	.	/
O=C1NC(=O)N(Cc2ccccc2Cl)C(=O)/C1=C/c1cccs1	.	/	/	.	.	11µM
COc1ccc2[nH]c(C)c(CCNCc3cccnc3)c2c1	.	.	20µM	7.1µM	?	?
O=C1NC(=O)N(CCC2=CCCCC2)C(=O)/C1=C\c1cccs1	.	.	?	?	.	?
N#Cc1ccc(CN2CC[C@@]3(CCCN(C(=O)Oc4ccccc4)C3)C2)cc1	/	/	/	/	/	.[12.7 µM]
O=C(Cc1coc2cc3c(cc12)CCC3)OCC(=O)N1CCCC1=O	.	.	?	.	.	.
Cc1ccc(-c2nc3ccccc3c(=O)n2-c2ccccn2)cc1	.	.	.	.	.	.
CCn1cc(C(=O)O)c(=O)c2ccc(C)nc21	.	.	79µM	.	.	8.9µM!
CC1=C2[C@@H]3OC(=O)[C@@H](C)[C@@H]3CC[C@]2(C)C=CC1=O	/	/	/	/	/	.[12.7 µM]
Cn1cc(C(=O)NCc2ccccc2)c2ccccc21	.	.	.	.	.	.
CCCCC[C@@H](/C=C/C=C\CCCCCCCC(=O)O)OO	/	/	/	/	/	.
CC(C)NCC(O)c1ccccc1Cl (configuration not stated)	/	/	/	/	/	.[12.7 µM]
COc1ccc(NC(=O)Cn2c(=O)c3cccn3c3ccccc32)cc1Cl	/	/	.	.	.	.
CCN(CC)c1ccc(CN2CC=C(c3ccc(F)cc3)CC2)cc1	?	?	79.4µM	50.1µM	44.7µM	44.7µM
O=C1C(Cc2cnc[nH]2)NC(=S)N1c1ccccc1 (configuration not stated)	.	.	.	?	.	50µM
C/C(=C\c1ccc(N(C)C)cc1)[N+](=O)[O-]	.	.	.	.	.	?
CN(C)c1ccc(/C=C/[N+](=O)[O-])cc1	.	.	.	.	.	71µM
C[C@]12C=CC(=O)C=C1CCC1C2=CC[C@]2(C)[C@@H](C(=O)CN3CCN(c4cc(N5CCCC5)nc(N5CCCC5)n4)CC3)CC[C@@H]12 (some centres not stated)	/	/	/	/	/	39.8µM
Cc1[nH]c2ccccc2c1CN1CCCCC1	.	.	/	.	.	/
Oc1cc(Cl)cc(Cl)c1Cl	.	.	.	.	.	.[0.501 µM]

Compound activity: PubChem BioAssay, National Center for Advancing Translational Sciences (NCATS)
